A selection: hits, their analogues and other compounds. The true share with any hit is near 21%.
SARS PLP yeast: qHTS of Yeast-based Assay for SARS-CoV PLP. S. cerevisiae expressing SARS-CoV PLpro, growth rescue. Potency, µM (highest dose often 32.9 µM), most hits filed as activators. hit rate 0.19% among 330,000; calls by dose curve; further: nearly all actives have a fitted effect of over 55% in size
Pf growth 48h: Primary qHTS for delayed death inhibitors of the malarial parasite plastid, 48 hour incubation. P. falciparum luciferase growth in erythrocytes, 48 h. Potency, µM (series often up to 28.7 µM), usual class: inhibitors. hit rate 5.9% among 310,000. AID 504832, 2011
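Here the parasites carry a stable luciferase gene and grow inside erythrocytes in Albumax-based RPMI medium with compound for one erythrocytic cycle. Activity is scored as loss of luminescent signal.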
NS1 function inh: qHTS Assay for Inhibitors of Influenza NS1 Protein Function; AID 2326, 2010; Potency, µM (doses to about 46.1 µM); hit rate 0.4% among 270,000; calls by dose curve; further: actives are rising curves; nearly all actives have a fitted effect of over 50% in size
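In this qHTS, NS1 from influenza A is expressed in budding yeast, where it slows growth. Cells are switched from glucose to 2% galactose medium (pH 6.0, -URA), treated with compound, and growth recovery is read at OD600.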
Shiga inhibitor: A qHTS for Small Molecule Inhibitors of Shiga Toxin; Vero cells, Shiga toxin protein synthesis inhibition reporter; inhibition, % at 38.7 µM; hit rate 9.2% among 290,000; in the data active means inhibition mostly above about 28%, no sharp cut-off; inactive means mostly below about 43%
Cycloheximide cs: Cycloheximide Counterscreen for Small Molecule Inhibitors of Shiga Toxin. cell reporter, cycloheximide protein synthesis inhibition counterscreen. max response, %. hit rate 12% among 300,000; in the data active means max response mostly above about 13%, no sharp cut-off; inactive means mostly below about 14%; further: read at 38.3 µM for the half of the compounds with a filed dose
Pf growth 96h: Primary qHTS for delayed death inhibitors of the malarial parasite plastid, 96 hour incubation. AID 504834, 2011. Potency, µM (doses to about 28.7 µM), usual class: inhibitors. hit rate 6.9% among 320,000. P. falciparum luciferase reporter growth, 96 h
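Readout is luminescence from an integrated firefly luciferase in P. falciparum. Red cells, 2% hematocrit and 0.05% parasitemia final, were cultured with compound through two parasite generations (96 hours) at 37 C, 5% CO2.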
Large screens that a line does not name were inactive. Unless noted, the call rests on the fitted dose curve; in most records, active means well fitted inhibition curve with a large enough effect; inconclusive means small, poorly fitted or top-dose-only effect, or another doubt; inactive means no such curve, though single readings can be large or run the other way.

CC1CCC2(CC1)NC(=O)N(CC(=O)Nc1ccc3[nH]c(=O)[nH]c3c1)C2=O (stereo not drawn)	none (no result: NS1 function inh, Shiga inhibitor, Cycloheximide cs)
Cc1cccc(C(=O)OCC(=O)c2ccc3c(c2)OCCO3)c1O	none (no result: Pf growth 48h, NS1 function inh, Shiga inhibitor, Cycloheximide cs, Pf growth 96h)
CC(=O)N1c2ccc(S(=O)(=O)N(C)C3CCCCC3)cc2CC1C (stereo not drawn)	none
CN(C)c1ccc(/C=N/Nc2nncc3ccccc23)cc1	Shiga inhibitor 109, Cycloheximide cs 28
O=c1[nH]c2cc3c(cc2cc1CN(CC1CCCO1)S(=O)(=O)c1ccc(Cl)cc1)OCCO3 (stereo not drawn)	Shiga inhibitor 183, Cycloheximide cs 67, Pf growth 96h 12µM
O=C(NC1CCN(Cc2ccccc2)C1)c1cc(COc2ccc(F)cc2F)on1 (stereo not drawn)	Pf growth 48h inconclusive, Pf growth 96h inconclusive
COc1ccc(-c2noc(-c3ccco3)n2)cc1OC	Shiga inhibitor 139.0, Cycloheximide cs 42.7, Pf growth 96h inconclusive (no result: SARS PLP yeast)
CCC(C)NC(=O)/C=C1\Sc2ccccc2NC1=O (stereo not drawn)	Cycloheximide cs 13, Pf growth 96h inconclusive
O=C(/C=C/c1ccc(-c2ccccc2[N+](=O)[O-])o1)c1ccccc1	Shiga inhibitor 96, Cycloheximide cs 51
Cc1ccc(N(CCC#N)C(=O)CSc2nnc3ccccn23)cc1	none (no result: NS1 function inh, Shiga inhibitor, Cycloheximide cs)
COc1ccc(C(=O)OCC(=O)Nc2ccc3c(c2)OCO3)cc1S(=O)(=O)N1CCOCC1	Pf growth 48h inconclusive (no result: NS1 function inh, Shiga inhibitor, Cycloheximide cs)
CCN1C(=O)C(=Cc2cccc(OC)c2Oc2ccc([N+](=O)[O-])cc2[N+](=O)[O-])SC1=S	Pf growth 48h 5.2µM, Pf growth 96h 10µM
C/C(=N\Nc1nccnc1Cl)c1c(F)c(F)c(F)c(F)c1F	none
CCOC(=O)c1c(CN(C)C)n(C)c2c(O)c(N=NC(N)=O)c3ccc(Br)cc3c12	Pf growth 48h 0.41µM
COc1ccccc1N1CCN(C2CCCN(Cc3ccccc3OCCO)C2)CC1 (stereo not drawn)	SARS PLP yeast inconclusive, Pf growth 48h inconclusive, Pf growth 96h 1.65µM
Cc1nc2c(=O)[nH]c(=S)n(C)c2nc1C	Pf growth 96h inconclusive
CCOc1ncccc1C(=O)OCC(=O)Nc1nnc(-c2ccccc2)o1	Pf growth 48h inconclusive (no result: NS1 function inh, Shiga inhibitor, Cycloheximide cs)
CCCCCc1ccc(-c2ccc(/C=C/C(N)=O)cc2)nc1	Shiga inhibitor 67, Cycloheximide cs 56
COc1ccc(S(=O)(=O)Nc2ccc3c(c2)C(=O)N([C@H](C)CO)C[C@H](C)[C@@H](CN(C)S(=O)(=O)c2ccc(F)cc2)O3)cc1	none (no result: Pf growth 48h, NS1 function inh, Shiga inhibitor, Cycloheximide cs, Pf growth 96h)
CC(=O)Nc1ccc(NC(=O)COC(=O)c2c(C)nn(-c3ccccc3)c2C)cc1	Pf growth 96h inconclusive
O=C(CCS(=O)(=O)c1ccccc1)N1CCOCC1	Cycloheximide cs 31 (no result: NS1 function inh)
CCCCn1c(C(C)NC(=O)c2cccs2)nc2ccccc21 (stereo not drawn)	Pf growth 48h inconclusive
CCc1ccc(-c2nc(CS(=O)CC(=O)NCCCN3CCOCC3)c(C)o2)cc1 (stereo not drawn)	Pf growth 96h 7.4µM
CCn1cnc2cc(NCc3cccc(OC)c3O)ccc21	Shiga inhibitor 112, Cycloheximide cs 44
COC(=O)Cc1ccc(OC(=O)CCS(=O)(=O)c2ccc(C)cc2)cc1	none (no result: SARS PLP yeast, NS1 function inh, Shiga inhibitor, Cycloheximide cs)
COC(=O)c1ccc(NC(=O)CNCc2ccncc2)cc1	none
COc1ccc(Cl)cc1C(=O)Nc1nc2ccccc2[nH]1	none
CC(=O)c1ccc(S(=O)(=O)N2CCCc3ccccc32)cc1	Cycloheximide cs 11.2, Pf growth 96h inconclusive
CC1CCCN(C(=O)c2nn(C)c3c2CS(=O)(=O)c2ccccc2-3)C1 (stereo not drawn)	none
CCOc1cc(/C=C(\C#N)c2nc3ccccc3[nH]2)ccc1OC(C)C(=O)O (stereo not drawn)	Shiga inhibitor 77, Cycloheximide cs 30
O=C(C[C@H]1C/C=C\CC[C@H](Cc2ccc(F)cc2)C(=O)OC[C@H]2CCCN2C1=O)N[C@@H](CO)Cc1ccccc1	none (no result: Pf growth 48h, NS1 function inh, Shiga inhibitor, Cycloheximide cs, Pf growth 96h)
O=C(N/N=C/c1cccs1)c1[nH]ncc1Br	Shiga inhibitor 118, Cycloheximide cs 55
O=C(Nc1ccc2nc(-c3ccccn3)c(-c3ccccn3)nc2c1)N1CCOCC1	Pf growth 96h inconclusive
COc1ccc(-n2ncc3c(=O)n(Cc4c(F)cccc4Cl)cnc32)cc1	none
COc1cccc(-c2nc3ccc(C(=O)N4CCCC(O)C4)cc3o2)c1 (stereo not drawn)	Shiga inhibitor 112, Cycloheximide cs 59, Pf growth 96h 10µM
COc1ccc(Nc2ccc([N+](=O)[O-])cc2[N+](=O)[O-])cc1	none
COc1ccc(-c2cc(C(=O)N3CCN(c4ccc(F)cc4)CC3)no2)cc1OC	none
Cc1cccc(C(=O)N[C@H](C(=O)NCCc2ccc(Cl)cc2)C(C)C)c1	none
COc1ccc(-n2c(C)cc3cc(OC(C)=O)ccc32)cc1	Cycloheximide cs 11
COc1ccc(OC)c(-c2csc(N(C)C(=O)c3ccco3)n2)c1	Pf growth 96h inconclusive (no result: Shiga inhibitor)
COc1ccc(NC(=O)/C(Cl)=C(/Cl)S(=O)(=O)Cc2ccccc2)cn1	Shiga inhibitor 100.5, Cycloheximide cs 46.4 (no result: Pf growth 48h)
Cc1c(C)c2c(OCC(=O)NCc3ccncc3)cc3c(c2oc1=O)CCC(C)(C)O3	Pf growth 48h inconclusive, Pf growth 96h 2.9µM
COc1cccc(C(=O)Nc2nnc(C3CCCO3)s2)c1 (stereo not drawn)	Shiga inhibitor 59, Cycloheximide cs 25 (no result: Pf growth 48h)
Cc1ccc(O)c(N=Cc2ccc(C)s2)c1	Shiga inhibitor 52, Cycloheximide cs 37
Cc1cc(C)n2nc(SCC(=O)Nc3ccccc3F)nc2n1	none (no result: NS1 function inh, Shiga inhibitor, Cycloheximide cs)
O=C(CCN1CCC(c2ccccc2)C1)c1ccc2c(c1)OCCO2 (stereo not drawn)	Cycloheximide cs 13.0
Cc1nnc(SCC(=O)N2CCN(C(=O)c3ccco3)CC2)n1-c1ccccc1	none (no result: NS1 function inh)
Cc1ccc(C(=O)Nc2ccc3cn[nH]c3c2)cc1S(=O)(=O)N1CCOCC1	Pf growth 48h inconclusive, Shiga inhibitor 49.2, Cycloheximide cs 21.2, Pf growth 96h inconclusive
CC(CNC(=O)C1CCCCC1C(=O)O)c1ccccc1 (stereo not drawn)	none (no result: Pf growth 96h)

Screens: PubChem, National Center for Advancing Translational Sciences (NCATS)
